# S2 tox – Viability Counterscreen for Primary qHTS for Inhibitors of ATXN expression; S2 cells (HEK-293 line with an ATXN2-luciferase reporter) viability, CellTiter-Fluor protease fluorescence, 24 h; Potency, µM (highest dose often 56.7 µM), most hits filed as cytotoxic; 400,000 tested, 0.49% active; AID 651635, 2014; further: nearly all actives have a fitted effect of over 40% in size
# TGFb SMAD3 inh – qHTS for Inhibitors of TGF-b; HepG2 CAGA-GFP TGF-b/SMAD3 reporter, GFP fluorescence, 18 h; TGF-beta stimulated, 500 pg/mL final; Potency, µM (doses to about 46.1 µM), inactives show at the highest dose activity, negative = inhibition, usual class: inhibitors; 410,000 tested, 1.2% active; further: on the % scale 0 is the no-effect control and ±100 the full control effect; nearly all actives have a fitted effect of over 65% in size
#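 HEPG2 CAGA-GFP cells (1000/well, DMEM with 1% FBS) were pre-incubated 2 h at 37 degrees C, given compound by pin tool, then stimulated with TGF-beta at 500 pg/mL final for 18 h before per-cell GFP fluorescence imaging.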
# HT1080 IDH1KD tx – qHTS for induction of synthetic lethality in tumor cells producing 2HG: qHTS for the HT-1080-IDH1KD cell line | HT-1080 IDH1 knockdown viability, ATP luminescence, 48 h | Potency, µM (titrated, usually from 46.1 µM), inactives show at the top dose activity, negative = toxicity, usual class: cytotoxic | 360,000 tested, 2% active;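 further: 0% = DMSO wells and -100% = cell-free medium wells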
#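 IDH1KD HT-1080 cells, 750/well, RPMI + 5% FBS; compound pinned after 2 h settling; 48 h, 37 °C; CellTiter-Glo luminescence; % activity normalised to DMSO and no-cell wells; curves fitted, classed by r2 and efficacy.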
# HepG2 viability – qHTS for Inhibitors of TGF-b: Cytotox Counterscreen | HepG2 CAGA-GFP viability, ATP luminescence, 18 h | Potency, µM (top dose mostly 46.1 µM), without a hit: top-dose activity change, negative = cytotoxicity, hits mostly cytotoxic | 410,000 tested, 0.76% active | AID 588856, 2011
#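 CellTiter-Glo luminescence gave cytotoxicity after 18 hours at 37 degrees C. The cells were HepG2 CAGA-GFP in 1% FBS DMEM, stimulated with 500 pg/mL TGF-beta after compound addition. %Activity was normalised to no-cell wells (complete cell-killing) and DMSO (no toxicity), and curves were fitted and classified.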
# ATXN2 expr inh – Primary qHTS for Inhibitors of ATXN expression; HEK-293 ATXN2-luciferase reporter, luminescence, 24 h; AID 1745845, 2022; Potency, µM (series often up to 57 µM), inactives show at the top dose activity change, negative = inhibition, actives largely listed as inhibitors; 360,000 tested, 0.72% active; further: on the % scale 0 is the no-effect control and ±100 the full control effect; nearly all actives have a fitted effect of over 55% in size
#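 ATXN2-luciferase reporter cells (luciferase flanked by upstream and downstream ATXN2 gene portions) were treated 24 h at 37 °C with compounds at up to 57 uM. SteadyGlo luminescence gave expression; GF-AFC fluorescence gave viability.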
# HT1080NT lethal – qHTS for induction of synthetic lethality in tumor cells producing 2HG: qHTS for the HT-1080-NT fibrosarcoma cell line. HT-1080-NT fibrosarcoma viability, CellTiter-Glo ATP luminescence, 48 h. Potency, µM (top dose mostly 46.1 µM), for the others: at the top dose activity, negative = less viability, most hits filed as cytotoxic. 360,000 tested, 1.6% active;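 further: NT is the 2HG producing partner of a matched IDH1 knockdown line; 0% = DMSO-treated cells and -100% = media-only wells without cells; nearly all actives have a fitted effect of over 55% in size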
#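 Read-out is CellTiter-Glo luminescence after 10 minutes at room temperature, following 48 hours' compound treatment of HT-1080-NT cells (750 cells/well, RPMI, 5% FBS, 37 degrees C).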
# * marks the source's active call; other numbers are inactive results; i = inactive; u = inconclusive; x = no result shown. Sampled rows, rich in hits. Any-hit rate of the full collection: about 3.9%. The call rests on the fitted dose curve; in most records, active means well fitted curve in the direction sought with a large enough effect; inconclusive means small, poorly fitted or top-dose-only effect, or another doubt; inactive means no such curve, though single readings can be large; an effect the other way counts as inactive or inconclusive. Potency means the concentration at half of the fitted maximal effect.
SMILES,S2 tox,TGFb SMAD3 inh,HT1080 IDH1KD tx,HepG2 viability,ATXN2 expr inh,HT1080NT lethal
Clc1ccc(-c2csc3ncnc(Sc4nnnn4C4CC4)c23)cc1,x,u,x,-99%,x,x
O=C1NC(=O)N(Cc2ccccc2)C(=O)/C1=C/C=C/c1ccco1,20µM*,11µM*,u,-17%,u,u
CN1C(=O)/C(=C/c2cccn2-c2ccc3ccccc3c2)C(=O)NC1=S,x,16µM*,u,-51%,u,u
COc1cc(C)c(CN2CC=C(c3ccc(F)cc3)CC2)cc1C,u,7%,-11%,-22%,-13%,u
C[C@@H]1O[C@@H](O[C@H]2C[C@@H](O)[C@]3(CO)[C@H]4[C@H](O)C[C@]5(C)[C@@H](C6COC(=O)C6)CC[C@]5(O)[C@@H]4CC[C@]3(O)C2)[C@H](O)[C@H](O)[C@H]1O (some centres not stated),u,u,0.82µM*,-50%,0.56µM*,1.8µM*
Cc1c(N)nc([C@H](CC(N)=O)NC[C@@H](N)C(N)=O)nc1C(=O)N[C@H](C(=O)N[C@@H](C)[C@H](O)[C@@H](C)C(=O)N[C@@H](C(=O)NCCc1nc(-c2nc(C(=O)NCCC[S+](C)C)cs2)cs1)[C@@H](C)O)C(O[C@H]1O[C@H](CO)[C@H](O)[C@@H](O)[C@@H]1O[C@H]1O[C@H](CO)[C@@H](O)[C@H](OC(N)=O)[C@H]1O)c1cnc[nH]1 (some centres not stated),x,x,x,x,14µM*,x
O=C(Nc1nccs1)C(Cl)(Cl)Cl,i,2%,-3%,-7%,-12%,-3%
Cc1c(C(=O)Nc2cccc(C(F)(F)F)c2)cc(-c2ccccc2)n1CCCN1CCOCC1,x,x,x,x,-14%,x
COc1cc2nc(CN3CC=C(c4ccccc4)CC3)[nH]c(=O)c2cc1OC,i,u,1%,-31%,1µM*,1%
Cc1ccccc1S(=O)(=O)N1C[C@H]2[C@H]3C(=O)N(C4CCCCC4)C(=O)[C@H]3CC(=O)[C@H]2[C@@H]1c1ccc(Cl)cc1,i,u,8%,-22%,2%,7%
CN[C@]1(c2ccccc2Cl)CCCCC1=O,i,x,x,x,x,x
O=C(CCl)Nc1nccs1,u,11µM*,u,11µM*,x,u
O=C(Nc1ccc(Cl)cc1)Nc1nccs1,u,-13%,7.3µM*,-22%,-8%,7.3µM*
O=C1NC(=S)NC(=O)C1=Cc1cccn1-c1ccc(O)cc1,19µM*,u,23µM*,-108%,24µM*,u
O=C1N[C@@H](Cc2ccccc2)C(=O)N2[C@H]3Nc4ccccc4[C@@]3([C@]34C[C@H]5C(=O)N[C@@H](Cc6ccccc6)C(=O)N5[C@H]3Nc3ccccc34)C[C@@H]12,13µM*,u,-8%,-4%,u,-8%
CC(=O)C1C(N2CC2)CC2C3CC=C4CC(O)CCC4(C)C3CCC21C (configuration not stated),14µM*,-8%,-6%,-3%,0%,-25%
c1ccc(-c2ccc(-c3n(-c4ccccn4)c4ccccc4[n+]3-c3ccccn3)cc2)cc1,u,18µM*,u,-7%,x,u
Cc1cc(C)cc(N2C(=O)NC(=O)/C(=C\c3cccn3-c3ccccc3)C2=O)c1,u,u,u,-5%,u,-21%
C[C@H]1CNC(=O)c2c(C(=O)N3CCN(C(=O)OC(C)(C)C)CC3)ncn21,u,1%,-11%,-8%,u,-8%
